Screens (PubChem)
Shown is part of a subset that was picked to be rich in hits.
KDM5B inhibitor – KDM5B demethylase inhibition. hit rate 2.6% among 220,000. KDM5B demethylase, FDH-coupled NADH fluorescence (FDH is formaldehyde dehydrogenase). Potency, µM (top dose mostly 57.7 µM), most hits filed as inhibitors. Q9UGL1. AID 1347165; active means well fitted inhibition curve with a large enough effect; further: nearly all actives have a fitted effect of over 70% in size
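KDM5BΔAP (200 nM final) in 50 mM HEPES pH 7.5, 0.01% Tween-20 was preincubated 10 min at RT with compound over a concentration range. Substrate mix (H3K4me3 12.5 µM, α-KG 25 µM, Fe²⁺, ascorbate, NAD⁺, FDH) was added, and NADH fluorescence change over 30 min gave dose-response curves.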
Large screens that a line does not name were inactive; ! = not active in a repeat.

COc1ccc(OC2CCN(C(C)=O)CC2)c(C(=O)N(C)Cc2ccccc2)c1	none
Cc1ccc(C)c(C(=O)N2CCOC(CCCc3ccccc3)C2)c1 (stereo not given)	none
COc1ccc(-c2ccnc(N[C@H]3CO[C@H]4[C@@H]3OC[C@@H]4NS(=O)(=O)c3cccs3)n2)cc1	KDM5B inhibitor 14µM
CC(C)c1ccc(OCc2nn3c(=O)c4ccccc4nc3s2)cc1	none
O=C(CCc1nc2ccccc2s1)NC1CCCC(C(F)(F)F)C1 (stereo not given)	none
Cc1noc2c(N(C)C)cc(-c3ccccc3)nc12	none
COc1ccc(CN2CCOc3nc(-c4cccc(C(F)(F)F)c4)ncc3C2=O)cc1	none
Cc1nn(-c2ccc(C(C)C)cc2)c(C)c1[C@@H]1C=C[C@@H](NC(=O)NCc2ccccc2)C1	none
CCCN1CCN(C(=O)Cn2c(C)ccc(NC(=O)Nc3ccccc3)c2=O)CC1	KDM5B inhibitor 25µM
C=CCOc1ccc(/C=C2\N=C(SC)SC2=O)cc1	none
Cc1noc2c(NCCN3CCOCC3)cc(-c3ccsc3)nc12	none
Cc1occc1-c1nc2ccncc2[nH]1	KDM5B inhibitor 32µM!
COc1cccc(-c2nccc3c(=O)cc(N4CCOCC4)oc23)c1	KDM5B inhibitor 35.5µM
Cc1cn2nc(C(=O)Nc3cccc(F)c3C)cc2c(N(C)Cc2ccccc2)n1	KDM5B inhibitor 28µM
COc1ccc(-c2noc(-c3nc(-c4cccnc4)no3)n2)cc1	KDM5B inhibitor 35µM
COc1ccc(S(=O)(=O)Nc2ccc3c(c2)CCN3C(=O)c2cccnc2)c(C)c1	none
O=C(CCCCCCC(=O)NCCN1CCCC1)NCCN1CCCC1	none
COc1ccc(-c2nnc3ccc(N4C[C@@H](C)O[C@@H](C)C4)nn23)nc1	none
COc1cccc(-c2nc3cnccn3c2NCCC(=O)Nc2ccc(F)cc2C)c1	KDM5B inhibitor 28µM
Cc1cc(C(=O)NC2CCS(=O)(=O)C2)c2ccc(F)cc2n1 (stereo not given)	none
CCOc1ccc(Nc2oc(COc3ccc(Cl)cc3)nc2C#N)cc1	none
CN(Cc1ccccc1)C(=O)CCNC(=O)Nc1ccccc1	none
O=C(c1ccccc1C(F)(F)F)N1CCc2c(nc3cc[nH]n3c2=O)C1	KDM5B inhibitor 25.1µM
Cc1ccc(-n2nc(C)c([C@H]3C=C[C@@H](O)C3)c2C)cc1Cl	none
Cc1noc(CSc2ccccc2C(=O)N2CCCc3ccccc32)n1	none
COc1cccc(CC(=O)N[C@@H]2CCC[C@@H](C(=O)NCc3cc(C)on3)CC(=O)N(C)C2)c1	none
Cc1cn2nc(C(=O)NCc3ccccc3Cl)cc2c(N2CCCC2)n1	none
CCN1CCN(CCCN2CC3(CCN(c4ncccc4F)CC3)OC2=O)CC1	KDM5B inhibitor 18µM
COC(=O)[C@@H]1Cc2ncn(Cc3ccc(Cl)cc3)c2CN1S(=O)(=O)Cc1ccccc1	none
Cc1cccc(Cc2sc(N)nc2C)c1	none
c1ccc(-c2ccc(CN3CCNCC3)s2)cc1	none
Cc1cc2c(cc1C)CSC(c1cc(Br)cc(Br)c1O)SC2	none
O=C(c1cccc2[nH]ccc12)N1CCC2(CC1)N(Cc1cccc(F)c1)C(=O)CS2=O (stereo not given)	KDM5B inhibitor 18µM
CC(C)CCN(C1CCOCC1)C1CCN(S(=O)(=O)c2cccnc2)CC1	none
O=c1cc(CSc2nnnn2-c2ccccc2)[nH]n1-c1ccc(F)cc1	none
Cc1cc(C)c(CNC(=O)c2cc(-c3cnn(C)c3)cc3c2OCCN3C)c(=O)[nH]1	KDM5B inhibitor 32µM
COc1ccc(-c2nc(C)nc3c2CCN(C(=O)c2ccccc2)CC3)cc1	none
O=C(Nc1cccc(-c2ccc(N3CCOCC3)nn2)c1)Nc1cccc(C(F)(F)F)c1	none
Cc1ccnc(NC(=O)Cc2ccccc2Cl)c1	none
CCOC(=O)c1c(C)n(CC)c2ccc(OC(=O)c3ccccc3C)cc12	none
CC(=O)C(Sc1nc(C)cc(C)n1)c1ccccc1 (stereo not given)	none
C=CC[C@H]1CC=C[C@H](CC=C)N1	none
Cc1ccc(C)c(-c2nn(CC(=O)Nc3ccccc3F)c(=O)c3c2CCCC3)c1	none
O=c1cc(-c2cccnc2)oc2c(NCC3CCOCC3)nccc12	none
COC[C@@H]1CN(c2ncccn2)C[C@H]1C(=O)Nc1ccc(OC)nc1	KDM5B inhibitor 25µM
O=C(Cc1c[nH]c2ncc(-c3cccnc3)cc12)NC1CC1	none
O=C(Cn1cccc1-c1nc(-c2ccccc2)no1)Nc1ccccc1	none
COc1ccccc1-c1cnc(Nc2cccnc2OC)c2c1CCO2	KDM5B inhibitor 35µM
CN(Cc1nc2ccccc2n1C(F)F)S(=O)(=O)c1ccc(F)cc1	none
C/C(=C\C(=O)O)C(=O)Nc1cccc(C(F)(F)F)c1	none
COc1ccc(-c2cc(N3CCC(NC(=O)COc4cccc(C)c4)CC3)n[nH]2)cc1	none
O=C(c1ccc(-c2ncc3cnc(C4=CCOCC4)cn23)cc1)N1CCc2ccccc2C1	KDM5B inhibitor 28µM
c1coc(CNCCCN2CCCCC2)c1	none
CCNc1nc(N)c(C(=O)c2ccc(Cl)cc2)s1	none
O=C(c1cn(-c2ccccc2)nn1)N1CCc2ccccc2C1	none
COc1cc(-c2cc(C)c3cccc(OC)c3n2)cc2c1OCCN(C(=O)CCN)C2	KDM5B inhibitor 28µM
COCC(=O)Nc1nc2c(s1)C[C@@H]1[C@](C)(CO)[C@H](O)CC[C@@]1(C)[C@@H]2CC(=O)N1CCOCC1	none
NC(=O)C(Sc1ncc(C(F)(F)F)cc1Cl)c1ccc(F)cc1 (stereo not given)	none
CSc1ccccc1NC(=O)COc1ccc2c(c1)CCC(=O)N2	none
CC(C)CCNC(=O)CC(c1ccc(F)cc1)N1Cc2ccccc2C1=O (stereo not given)	none
CC(C)Sc1nc2c(c(=O)[nH]c(=O)n2C)n1Cc1ccccc1Cl	none
Cc1ccc(-c2nnc([C@H]3CCN(C(=O)Nc4ccc(F)cc4)C3)o2)cc1	none
O=C(O)C(c1c[nH]c2ccc(Br)cc12)N1CCN(Cc2cccs2)CC1 (stereo not given)	none
O=C(NCC12CC3CC(CC(C3)C1)C2)c1cc([N+](=O)[O-])ccc1Cl	none
CCC1CCCCN1CCNC(=O)c1cc2c(s1)CN(C1CCCC1)C2 (stereo not given)	KDM5B inhibitor 14µM
CC1CCCN(C(C)C(=O)N(C)CC(=O)Nc2ccccc2C(F)(F)F)C1 (stereo not given)	none
CC1(C)CC(=O)C2=C(C1)OC1=C(C(=O)CC(C)(C)C1)C2c1ccc(C(=O)O)cc1	none
CN(C)c1ccc(C(=O)N2CCc3cn(C)c4cccc(c34)C2)cc1	none
CC(C)C(=O)N1CCCC(CN2CCN(c3ccccn3)CC2)C1 (stereo not given)	none
COc1ccccc1CNC(=O)C1(CCO)CCN(c2ncccn2)C1 (stereo not given)	KDM5B inhibitor 20µM
Cc1ccc(SC(C)C(=O)Nc2ccc(F)cc2F)cc1 (stereo not given)	none
O=C(NCCc1ccc(Cl)cc1)c1nc(-c2cccc(F)c2)n2c1CCCCC2	none
COc1ccc(C(=O)c2sc(Nc3c(C)cccc3C)nc2N)cc1OC	none
O=C(Nc1ccc(Cl)cc1)c1ccc(Cn2ccn3nc4c(c3c2=O)CCCC4)cc1	none
COc1ccc(NC(=O)O[C@@H]2CO[C@H]3[C@@H]2OC[C@@H]3Nc2nccc(-c3cccs3)n2)cc1	none
O=C(CCC[C@H]1NC[C@@H]2C[C@H]1CN(Cc1ccccc1)C2)N1CCN(C2CCCC2)CC1	none
Cc1c(Cl)cccc1NC(=O)C1CCCN(C(=O)Cc2cccc3ccccc23)C1 (stereo not given)	none
O=C(Nc1ccc(F)c(F)c1F)C12CC3CC(CC(Cl)(C3)C1)C2	none
Cc1cc(S(=O)(=O)Nc2ccc(F)cc2)ccc1OCC(=O)NCc1ccc2c(c1)OCO2	none
C=CCN(CC=C)C(=O)Nc1cccc(C(=O)NCC)c1	none
C/C(=N\O)C(C)N(O)C(C)/C(C)=N/O (stereo not given)	none
